In PubChem BioAssay AID1835 (Johns Hopkins Ion Channel Center, 2009):
Out of some 2,400 compounds screened, about 750 (31%) were called active.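 How the source made its calls: active means median signal gain over dofetilide-blocked control wells reaching their mean plus 3 SD, so readout 1 at least 0; inactive means the rest.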 Some of the results follow.

The compounds below were run against Voltage-gated inwardly rectifying potassium channel KCNH2 (Homo sapiens) (UniProt Q12809) (assay: hERG protection against dofetilide inhibition, confirmation, cell-based, thallium flux, duplicate retest, dofetilide IC70 (AID 1835)). Conditions: hERG cell line, FluxOR thallium flux, dofetilide-blocked; at 10 µM; stronger effect = higher value.
Chain of Voltage-gated inwardly rectifying potassium channel KCNH2 (Homo sapiens) (Q12809 whole entry, looked up): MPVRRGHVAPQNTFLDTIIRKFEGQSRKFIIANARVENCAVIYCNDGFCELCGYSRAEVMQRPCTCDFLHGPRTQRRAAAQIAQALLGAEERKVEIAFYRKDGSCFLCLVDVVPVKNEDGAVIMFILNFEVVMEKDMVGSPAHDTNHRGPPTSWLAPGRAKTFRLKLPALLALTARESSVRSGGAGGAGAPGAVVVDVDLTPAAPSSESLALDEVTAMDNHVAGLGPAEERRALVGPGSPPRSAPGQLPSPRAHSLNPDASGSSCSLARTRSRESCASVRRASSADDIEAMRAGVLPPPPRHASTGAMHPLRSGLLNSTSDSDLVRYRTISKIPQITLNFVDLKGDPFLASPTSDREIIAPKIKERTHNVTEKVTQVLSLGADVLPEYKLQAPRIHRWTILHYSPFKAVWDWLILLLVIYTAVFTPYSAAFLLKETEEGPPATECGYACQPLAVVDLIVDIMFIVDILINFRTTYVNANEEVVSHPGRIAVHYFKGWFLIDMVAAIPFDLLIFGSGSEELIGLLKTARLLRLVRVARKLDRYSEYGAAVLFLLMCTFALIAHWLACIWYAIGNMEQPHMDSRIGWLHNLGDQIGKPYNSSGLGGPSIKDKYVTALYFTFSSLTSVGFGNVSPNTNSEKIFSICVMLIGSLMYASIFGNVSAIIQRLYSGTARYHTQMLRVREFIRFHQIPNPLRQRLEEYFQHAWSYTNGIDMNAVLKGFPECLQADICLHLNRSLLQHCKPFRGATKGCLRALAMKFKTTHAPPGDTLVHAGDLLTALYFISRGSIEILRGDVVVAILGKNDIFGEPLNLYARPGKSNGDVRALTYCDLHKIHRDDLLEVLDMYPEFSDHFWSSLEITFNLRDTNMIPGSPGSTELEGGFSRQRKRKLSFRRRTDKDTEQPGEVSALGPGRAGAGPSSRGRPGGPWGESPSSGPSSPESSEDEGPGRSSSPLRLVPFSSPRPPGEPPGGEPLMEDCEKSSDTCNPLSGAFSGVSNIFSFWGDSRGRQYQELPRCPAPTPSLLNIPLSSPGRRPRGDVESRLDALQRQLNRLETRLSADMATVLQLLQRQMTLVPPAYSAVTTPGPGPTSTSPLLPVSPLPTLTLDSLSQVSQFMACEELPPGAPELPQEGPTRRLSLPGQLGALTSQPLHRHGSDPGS

Row | Compound | activity increase over dofetilide control, less the hit threshold
1 | C=CCOc1ccccc1/C=c1\sc2nc(=O)c(C)nn2c1=O | -7% (inactive)
2 | CCc1nnc(NC(=O)c2cccc(S(=O)(=O)N3CCN(c4ccccc4)CC3)c2)s1 | -17% (inactive)
3 | O=C(Nc1cc(Cl)ccc1O)C1CC(c2ccccc2Cl)=NO1 (centres undefined) | -1% (inactive)
4 | CC(C)(C)c1ccccc1NC(=S)NC1CCCC1 | -7% (inactive)
5 | S=c1[nH]c(-c2ccccc2)cn1/N=C/c1cccc2ccccc12 | 2% (active)
6 | CCOC(=O)c1c(-c2ccc(C)o2)csc1NC(=S)NC(=O)N(C)C | 21% (active)
7 | COC(=O)c1ccc(C(=O)NC(=S)Nc2nc3c(s2)CC(C)CC3)cc1 (centres undefined) | -10% (inactive)
8 | O=C(Nc1ccccc1C(=O)O)c1ccc(NC(=O)C2CC2)cc1 | -2% (inactive)
9 | O=C(NC(=S)Nc1cccc(C(F)(F)F)c1)c1csnn1 | 102% (active)
10 | CCOc1ccc(-c2c(=O)n(O)c3ccccc3[n+]2[O-])cc1 | 74% (active)
11 | S=c1[nH]c(-c2ccc(Cl)cc2)cs1 | 136% (active)
12 | Cn1cc(CCC(=O)N2CCCC(Nc3ccc(F)cc3)C2)cn1 (centres undefined) | -13% (inactive)
13 | S=c1nc(C2CCCCC2)n(-c2ccccc2)[nH]1 | 24% (active)
14 | O=C(NC(=S)N1CCN(Cc2ccc3c(c2)OCO3)CC1)c1cccc(Br)c1 | 48% (active)
15 | CC1CCC(N2CCN(C(=O)c3ccccc3F)CC2)CC1 (centres undefined) | -6% (inactive)
16 | Cc1c(/C=C2\SC(=O)N(CC(=O)Nc3ccc4c(c3)OCO4)C2=O)c2ccccc2n1C | -11% (inactive)
17 | CC(C)(C)NS(=O)(=O)c1ccc(NC(=O)c2cc(-c3ccccc3)nc3ccccc23)cc1 | -11% (inactive)
18 | O=C1c2ccccc2C(=O)N1Cc1cc(-c2ccccc2Cl)no1 | -7% (inactive)
19 | Cc1ccccc1-c1nnn(CC(=O)NCc2ccc3c(c2)OCO3)n1 | -13% (inactive)
20 | CC(C)Oc1ccc(CNC(=O)C2CCN(C(=O)N3CCOc4ccccc43)CC2)cc1 | -31% (inactive)
21 | Cc1cc(OCC(=O)Nc2cc(S(=O)(=O)N3CCOCC3)ccc2N2CCCC2)ccc1C(C)C | -7% (inactive)
22 | O=C(CC1CCCC1)Nc1ccc2c(c1)CCC2 | -5% (inactive)
23 | CCCc1nnc(NC(=O)CN2CCOCC2)s1 | -19% (inactive)
24 | Cc1ccc(C(=O)NNC(=S)NC(=O)c2ccc(Cl)cc2)cc1 | -23% (inactive)
25 | CCOC(=O)C1=C(C)NC(=O)NC1c1cccc(OC)c1OCc1ccccc1Cl (centres undefined) | -11% (inactive)
26 | COc1ccc(OC)c(S(=O)(=O)NCc2cn3cccc(C)c3n2)c1 | -17% (inactive)
27 | Cc1ccc(OCC(=O)NC(=S)Nc2ccc(Br)cn2)cc1 | 13% (active)
28 | CNC(=S)Nc1sc2c(c1C(=O)OC)CCC2 | 17% (active)
29 | CCOC(=O)c1c(NS(=O)(=O)c2ccc(Br)cc2)sc2c1CCC2 | 68% (active)
